PubChem BioAssay AID449762 (Southern Research Specialized Biocontainment Screening …, 2010)
“And” between values parts separate entries of the source, which are not always exact repeats. Identical values can stand only once. Among all 330,000 compounds or so, about 1,900 (0.58%) were called active. Not shown: some 4% with an inconclusive outcome. No stated cut-off is given here; in the data, inconclusive means inhibition above about 70% without an active follow-up result; inactive means below that. Not all results are given here. Entries with a potency or affinity are not part of this list.

Assay: M. tuberculosis growth inhibition, HTS (AID 449762);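 further: bacterial growth assessed after seven days of incubation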
Conditions: M. tuberculosis H37Rv growth inhibition, 7H9 media; at 25 µM; hits give high values

| SMILES | inhibition |
| --- | --- |
| O=S(=O)(c1ccc(F)cc1)n1ccc2cccnc21 | 4.44% (inactive) |
| Cc1nc2ccc(-c3nc4ccccc4o3)cc2[nH]1 | 8.75% (inactive) |
| Nc1ccc(-c2nc3ccccc3o2)cc1 | 49% (inactive) |
| COc1ccc(/C=N/NC(=O)c2cc3c(ccc4ccccc43)o2)cc1OC | 11.8% (inactive) |
| Cc1ccc2nc(N3C(=O)C(O)=C(C(=O)c4cc5ccccc5o4)C3c3cccs3)sc2c1 (stereo not given) | -1.99% (inactive) |
| Cc1ccc2nc(N3C(=O)C(O)=C(C(=O)c4ccco4)C3c3cccs3)sc2c1 (stereo not given) | -7.92% (inactive) |
| COc1ccc(CNC(=O)c2cccc(NC3=NC4CS(=O)(=O)CC4S3)c2)cc1 (stereo not given) | -9.1% (inactive) |
| CC[n+]1ccccc1/C=C1\Sc2ccc(C)cc2N1C | 6.67% (inactive) |
| CCN1/C(=C/C=C/C=C/C=C/c2sc3ccccc3[n+]2CC)Sc2ccccc21 | 5.11% (inactive) |
| Cc1cc(C)n(-c2ccc(Cl)c(C(=O)OCC(=O)N3CCCCC3C)n2)n1 (stereo not given) | -1.17% (inactive) |
| C/C(=N\NC(=O)c1nnn(-c2nonc2N)c1CN(C)c1ccccc1)c1ccc(O)cc1 | -0.5% (inactive) |
| C/C(=N\NC(=O)c1nnn(-c2nonc2N)c1CN(C)c1ccccc1)c1ccccc1O | 12.9% (inactive) |
| Cc1ccc(C)c(OC(=O)C2CSC3(C)CCC(=O)N23)c1C (stereo not given) | -8.22% (inactive) |
| Cc1ccc(NS(=O)(=O)c2ccc(Cl)c(C(=O)Nc3ccccc3-c3nc4ccccc4[nH]3)c2)cc1C | 4.41% (inactive) |
| CCC(NC(=O)c1ccccc1NC(=O)c1ccco1)C(=O)NNC(=O)c1ccc(OC)cc1 (stereo not given) | -4.34% (inactive) |
| O=C(Nc1cc(Cl)cc(Cl)c1)C1C2C=CC3(O2)C1C(=O)N(CCCN1CCOCC1)C3C(=O)NC1CCCCC1 (stereo not given) | -1.97% (inactive) |
| CCOC(=O)Cn1c(Br)nc2c1c(=O)[nH]c(=O)n2C | 2.17% (inactive) |
| Cc1ccc(C2C(C#N)=C(N)Oc3n[nH]c(C)c32)cc1 (stereo not given) | 2.2% (inactive) |
| Cc1[nH]nc2c1C(c1ccc(-c3ccccc3C#N)o1)C(C#N)=C(N)O2 (stereo not given) | 16.8% (inactive) |
| CCN(c1ccccc1)S(=O)(=O)c1ccc(C(=O)Nc2ccncc2)cc1 | 48.8% (inactive) |
| Cc1ccc2ncnc(NCCC(=O)O)c2c1 | -11.8% (inactive) |
| NC(=O)CSc1nnc(NC(=O)c2ccc(S(=O)(=O)N3CCCCC3)cc2)s1 | 4.86% (inactive) |
| COc1cc2cnc(-c3ccccc3)c(-c3cc(OC)c(OC)c(OC)c3)c2cc1OC | 27.5% (inactive) |

| SMILES | inhibition |
| --- | --- |
| Fc1ccc2cnc(-c3ccccc3)c(-c3ccc(C(F)(F)F)cc3)c2c1 | 39.5% (inactive) |
| CC(C)(C)c1ccc(OCCC(=O)NC2=NCCS2)cc1 | 48.1% (inactive) |
| CCOc1ccc(OCCCC(=O)NC2=NCCS2)cc1 | 1.39% (inactive) |
| O=c1ccc(-c2ccccc2)nn1Cc1ccccc1F | 4.51% (inactive) |
| COc1ccc(-c2cc(C(=O)NC(C)c3ccccn3)c3ccccc3n2)cc1OC (stereo not given) | -9.49% (inactive) |
| CC1=NN(c2ccccc2)C(=O)C1C(=O)c1cc([N+](=O)[O-])cc([N+](=O)[O-])c1 (stereo not given) | -4.74% (inactive) |
| CCCCCCCN1N=C(C)C(C(=O)c2ccccc2)C1=O (stereo not given) | 64.7% (inactive) |
| CN1CC(=O)N2C(c3cccc([N+](=O)[O-])c3)c3[nH]c4ccccc4c3C[C@H]2C1=O (stereo not given in full) | 6.28% (inactive) |
| CCOc1cc2c3c(c1)C1(Nc4ccccc4S1)C(=O)N3C(C)(C)CC2C (stereo not given) | 22.3% (inactive) |
| CCOc1cc2c3c(c1)C1(OCCO1)C(=O)N3C(C)(C)CC2C (stereo not given) | 8.79% (inactive) |
| O=C(CN1CCN(c2ccccc2)CC1)NC(=O)NCc1ccco1 | -5.69% (inactive) |
| CC(=O)Nc1ccc(S(=O)(=O)N(C)CC(=O)NC2=NCCS2)cc1 | -7.06% (inactive) |
| CC1(C)CC(=O)C(C2=NC(C)(C)Cc3ccccc32)=C(O)C1 | -7.77% (inactive) |
| CC1=NC(C)(C)Cc2ccccc21 | -5.42% (inactive) |
| O=C(CN(C(=O)c1ccccc1)N1C(=O)CCC1=O)c1cccs1 | -6.33% (inactive) |
| CN1CC(=O)N(CC(=O)N2N=C(c3ccc(Cl)cc3)CC2c2ccco2)C1=O (stereo not given) | 22.3% (inactive) |
| CCC1(CC)NC(=O)N(CC(=O)N2N=C(c3ccc(Cl)cc3)CC2c2ccco2)C1=O (stereo not given) | 3.27% (inactive) |
| O=C(N[C@@H]1C/C=C\C[C@@H](CC(=O)N(CCO)Cc2ccccc2)C(=O)N[C@@H](c2ccccc2)COC1=O)OCC1c2ccccc2-c2ccccc21 | 3.32% (inactive) |
| COc1cc2sc(-c3ccc(S(C)(=O)=O)cc3)c(C(=O)NCCCCO)c2cc1OC | 4.06% (inactive) |
| CCc1c(C)nc(N2CCN(c3cccc(OC)c3)CC2)[nH]c1=O | -3.6% (inactive) |
| Cc1ccc(-c2nc3ccc(Cl)cc3c(=O)n2O)cc1 | 54.8% (inactive) |
| O=c1c2ccccc2nc(-c2ccc([N+](=O)[O-])cc2)n1O | 30.3% (inactive) |
| CSCCCNC(=S)Nc1ccc(N2CCOCC2)cc1N1CCOCC1 | 6.87% (inactive) |

| SMILES | inhibition |
| --- | --- |
| Cc1cc(C)c(C(=O)COC(=O)c2nn(C)c(=O)c3ccccc23)cc1C | -5.14% (inactive) |
| Cc1ccc(Sc2ccc(C(=O)N3CCOCC3)cc2[N+](=O)[O-])cc1 | 0.73% (inactive) |
| O=C(O)/C=C/C(=O)Nc1ccc(O)cc1 | -6.75% (inactive) |
| O=C(O)/C=C/C(=O)Nc1ccc(C(=O)c2ccccc2)cc1 | 3.27% (inactive) |
| CC(=O)C[C@H](O)CC(=O)[C@H]1OC(=O)[C@H](C)CCCCc2ccccc21 | -1.44% (inactive) |
| O=C(O)c1cc(N/N=C/c2ccc(-c3ccc(F)cc3)o2)ccc1Cl | 13.7% (inactive) |
| CCCn1c(CCC(=O)Nc2ccccc2Cc2ccccc2)nc2cc(S(=O)(=O)N3CCOCC3)ccc21 | -3.41% (inactive) |
| CCOc1ccc2noc3c2c1C(=O)c1ccccc1-3 | 6.97% (inactive) |
| COc1ccc2noc3c2c1C(=O)c1ccccc1-3 | 38.9% (inactive) |
| NC(=O)COc1ncnc2scc(-c3ccc(F)cc3)c12 | -9.11% (inactive) |
| c1ccc(-c2nccc(-c3ccc(-n4cnc5ccccc54)cc3)n2)cc1 | 16% (inactive) |
| c1ccc2c(c1)ncn2-c1ccc(-c2ccnc(-c3ccncc3)n2)cc1 | -0.53% (inactive) |
| CCN(CC)S(=O)(=O)c1cccc(C(=O)NCCCn2ccnc2)c1 | 3.66% (inactive) |
| CN1CCc2cccc3c2[C@H]1Cc1ccc(O)c(O)c1-3 | 29.9% (inactive) and 14.3% (inactive) and 5.91% (inactive) |
| CN1CCc2cccc3c2C1Cc1ccc(O)c(O)c1-3 (stereo not given) | 35.5% (inactive) |
| CC1CCc2c(sc3ncnc(NCCN4CCOCC4)c23)C1 (stereo not given) | 1.22% (inactive) |
| COCCCNc1ncnc2sc3c(c12)CCC(C)C3 (stereo not given) | 13.1% (inactive) |
| COc1cc(C)cc(CN2CC=C(c3ccccc3)CC2)c1O | 4.09% (inactive) |
| Cn1nc(C(=O)NCC(c2cccs2)N2CCOCC2)c2ccccc2c1=O (stereo not given) | -7.54% (inactive) |
| CCOCCN1CCN(c2c(C)c(C)nc3cc(-c4cc(OC)cc(OC)c4)nn23)CC1 | -16.2% (inactive) |
| CCc1c(C)nc2cc(-c3cc(OC)cc(OC)c3)nn2c1N1CCN(CCN2CCOCC2)CC1 | -1.99% (inactive) |
| COc1ccc(OC)c(NC(=O)c2ccc(S(=O)(=O)N3CCN(C)CC3)cc2)c1 | -1.22% (inactive) |
| Cc1ccc(CNS(=O)(=O)c2ccc(-n3cnnn3)c(C)c2)cc1 | 5.67% (inactive) |

| SMILES | inhibition |
| --- | --- |
| COc1cccc(-c2c(-c3cc(OC)cc(OC)c3)n(C)c3ccc(-c4cnc(N5CCOCC5)nc4)cc23)c1 | 6.76% (inactive) |
| COc1cc(OC)cc(-c2c(C#Cc3ccsc3)c3cc(-c4ccc(CN5CCOCC5)cc4)ccc3n2C)c1 | 1.54% (inactive) |
| COc1ccc(NS(=O)(=O)c2cccc(C(=O)N3CCN(Cc4ccc5c(c4)OCO5)CC3)c2)cc1 | 12.7% (inactive) |
| O=Cc1cn(-c2ccccc2)nc1-c1cccnc1 | -1.66% (inactive) |
| O=C(/C=C/c1cn(-c2ccccc2)nc1-c1cccnc1)N1CCCCC1 | -0.1% (inactive) |
| Cc1nc2c(-c3ccccc3)c(C)nn2c(C)c1CCC(=O)N1CCC2(CC1)OCCO2 | 8.75% (inactive) |
| COc1cc(/C=C/C(=O)OCC(=O)NCCc2ccccc2)ccc1OC(F)F | -11.9% (inactive) |
| N#C/C(=C\c1ccc(Sc2nc3ccccc3[nH]2)o1)c1ccccc1 | -1.33% (inactive) |
| N#C/C(=C/c1ccc(Sc2nc3ccccc3[nH]2)o1)c1cccc(F)c1 | 3% (inactive) |
| CCOC(=O)Cn1nc(C)n(-c2ccccc2)c1=O | -8.51% (inactive) |
| C[C@H](Cc1ccccc1)Nc1ncnc2c1ncn2[C@@H]1O[C@H](CO)[C@@H](O)[C@H]1O | -4.76% (inactive) |
| CN(C)c1ncnc2c1ncn2C1OC(CO)C(O)C1O (stereo not given) | -4.17% (inactive) |
| CCOc1ccccc1-n1nnnc1SCC(=O)OC | 3.09% (inactive) |
| Cc1cc(C)n2c(Br)c(CN3CCCC(C)C3)nc2n1 (stereo not given) | -0.64% (inactive) |
| Clc1ccc(CN2C3=NCCN3c3ccccc32)cc1Cl | -11.7% (inactive) |
| CCOc1cccc(-c2c(C(=O)N/N=C/c3sccc3C)nnn2-c2nonc2N)c1 | 3.18% (inactive) |
| O=C(CSc1nc2ncccc2[nH]1)Nc1ccc2c(c1)OCO2 | -7.9% (inactive) |
| CCc1ccc(NC(=O)CSc2nc3ncc(Br)cc3[nH]2)cc1 | 49.8% (inactive) |
| N#Cc1ccccc1OCc1cccc(S(=O)(=O)N2CCOCC2)c1 | -6.86% (inactive) |
| OCCN(CC#CC(O)(c1ccccc1)C1CCCC1)CCO (stereo not given) | 3.68% (inactive) |
| Cn1c(CCn2ccccc2=O)nc2cc(NC(=O)COc3ccccc3)ccc21 | 0.17% (inactive) |
